What was measured:
Experiment in all cases: DAPPL (digital affinity profiling via proximity ligation, sequencing); 10 mM Tris-HCl pH 7.5, 50 mM NaCl, 1 mM DTT, 4% glycerol, room temperature, 30 min; GST-TFs on glutathione beads, 16-mer random dsDNA library, 0.1% formaldehyde crosslink after washing; high values mean tight binding
Details in all cases: protein: recombinant; tags: N-terminal GST; dsDNA, one strand shown
FLI1 = target: T1, FLI1 (Homo sapiens, UniProt Q01543 1-452)
T1 sequence: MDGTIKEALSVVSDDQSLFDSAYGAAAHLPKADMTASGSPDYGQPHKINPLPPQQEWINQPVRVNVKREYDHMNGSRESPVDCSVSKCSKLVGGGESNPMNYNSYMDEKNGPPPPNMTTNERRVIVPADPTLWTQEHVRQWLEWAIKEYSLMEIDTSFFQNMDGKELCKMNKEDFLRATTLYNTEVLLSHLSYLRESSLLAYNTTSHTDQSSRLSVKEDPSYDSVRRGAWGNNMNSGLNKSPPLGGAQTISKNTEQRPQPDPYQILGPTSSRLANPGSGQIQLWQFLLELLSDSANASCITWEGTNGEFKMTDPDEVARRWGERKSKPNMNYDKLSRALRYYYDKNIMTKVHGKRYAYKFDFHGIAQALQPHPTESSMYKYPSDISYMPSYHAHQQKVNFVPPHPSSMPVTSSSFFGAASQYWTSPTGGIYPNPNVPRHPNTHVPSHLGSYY
Outline: (§1)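 Pools were built from human transcription factors expressed in yeast as GST fusions, captured on glutathione beads and DNA-barcoded, along with a tag-only sample. Incubation with 200 nmole of a 16-mer random double-stranded DNA library lasted 30 min at room temperature in Tris/NaCl/DTT/glycerol buffer, and was followed by washing, 0.1% formaldehyde crosslinking, proximity ligation, PCR amplification and Illumina NextSeq500 sequencing. Binding signal is the quotient of each hexamer's read frequency for a factor and its frequency for the tag-only sample.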

ELK1 = target: T2, ELK1 (Homo sapiens, UniProt P19419 1-428)
T2 sequence: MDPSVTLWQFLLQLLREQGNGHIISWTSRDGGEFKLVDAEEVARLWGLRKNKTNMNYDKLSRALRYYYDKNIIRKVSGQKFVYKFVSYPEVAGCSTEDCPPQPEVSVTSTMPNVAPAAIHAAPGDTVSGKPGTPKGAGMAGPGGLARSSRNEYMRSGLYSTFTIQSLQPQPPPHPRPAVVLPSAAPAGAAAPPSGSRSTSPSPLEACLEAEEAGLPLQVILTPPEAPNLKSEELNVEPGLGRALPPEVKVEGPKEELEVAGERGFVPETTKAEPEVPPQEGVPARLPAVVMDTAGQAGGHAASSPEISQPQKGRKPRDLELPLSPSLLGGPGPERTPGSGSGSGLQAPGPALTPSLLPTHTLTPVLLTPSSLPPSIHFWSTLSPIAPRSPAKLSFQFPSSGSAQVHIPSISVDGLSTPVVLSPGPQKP
Outline: as §1

GABPA = target: T3, GABPA (Homo sapiens, UniProt Q06546 1-454)
T3 sequence: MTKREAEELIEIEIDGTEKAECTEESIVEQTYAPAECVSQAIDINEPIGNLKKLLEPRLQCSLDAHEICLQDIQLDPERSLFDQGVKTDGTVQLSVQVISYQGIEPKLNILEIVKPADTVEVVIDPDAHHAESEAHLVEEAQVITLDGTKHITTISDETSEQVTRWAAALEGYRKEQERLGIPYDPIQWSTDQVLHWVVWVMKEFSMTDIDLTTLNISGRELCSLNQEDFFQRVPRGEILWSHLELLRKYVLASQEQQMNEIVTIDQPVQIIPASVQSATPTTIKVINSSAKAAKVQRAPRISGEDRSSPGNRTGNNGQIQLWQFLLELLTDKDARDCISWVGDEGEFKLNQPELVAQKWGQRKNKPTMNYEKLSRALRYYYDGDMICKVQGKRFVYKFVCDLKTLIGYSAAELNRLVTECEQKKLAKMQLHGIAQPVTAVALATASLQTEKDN
Outline: as §1

ERG = target: T4, ERG (Homo sapiens, UniProt P11308 1-479)
T4 sequence: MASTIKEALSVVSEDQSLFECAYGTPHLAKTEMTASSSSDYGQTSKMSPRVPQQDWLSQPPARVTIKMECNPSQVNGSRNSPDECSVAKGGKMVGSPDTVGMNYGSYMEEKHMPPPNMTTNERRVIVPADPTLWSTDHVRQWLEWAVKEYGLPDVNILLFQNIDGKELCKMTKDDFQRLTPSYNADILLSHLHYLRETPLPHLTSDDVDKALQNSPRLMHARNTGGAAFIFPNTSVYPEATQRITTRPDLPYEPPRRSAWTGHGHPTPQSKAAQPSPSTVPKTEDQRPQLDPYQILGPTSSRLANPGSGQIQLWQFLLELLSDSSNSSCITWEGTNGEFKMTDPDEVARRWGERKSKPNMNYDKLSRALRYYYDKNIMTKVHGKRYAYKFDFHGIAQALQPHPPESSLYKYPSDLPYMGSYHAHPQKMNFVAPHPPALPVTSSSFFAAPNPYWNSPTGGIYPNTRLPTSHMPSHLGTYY
Outline: as §1

ELF1 = ELF1 (Homo sapiens, UniProt P32519 1-619)
Outline: as §1

EHF = target: T5, EHF (Homo sapiens, UniProt Q9NZC4 1-300)
T5 sequence: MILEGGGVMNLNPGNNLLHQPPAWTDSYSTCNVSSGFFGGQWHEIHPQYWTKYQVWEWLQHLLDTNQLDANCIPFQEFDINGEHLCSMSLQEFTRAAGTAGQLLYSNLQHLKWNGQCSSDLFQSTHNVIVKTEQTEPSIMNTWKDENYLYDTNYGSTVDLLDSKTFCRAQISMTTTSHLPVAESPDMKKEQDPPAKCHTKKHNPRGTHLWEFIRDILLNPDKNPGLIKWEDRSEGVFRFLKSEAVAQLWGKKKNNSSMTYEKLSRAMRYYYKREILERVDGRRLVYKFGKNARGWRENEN
Outline: as §1

SPI1 = SPI1 (Homo sapiens, UniProt P17947 1-270)
Outline: as §1

SPIB = SPIB (Homo sapiens, UniProt Q01892 1-262)
Outline: as §1

ELK3 = target: T6, ELK3 (Homo sapiens, UniProt P41970 1-407)
T6 sequence: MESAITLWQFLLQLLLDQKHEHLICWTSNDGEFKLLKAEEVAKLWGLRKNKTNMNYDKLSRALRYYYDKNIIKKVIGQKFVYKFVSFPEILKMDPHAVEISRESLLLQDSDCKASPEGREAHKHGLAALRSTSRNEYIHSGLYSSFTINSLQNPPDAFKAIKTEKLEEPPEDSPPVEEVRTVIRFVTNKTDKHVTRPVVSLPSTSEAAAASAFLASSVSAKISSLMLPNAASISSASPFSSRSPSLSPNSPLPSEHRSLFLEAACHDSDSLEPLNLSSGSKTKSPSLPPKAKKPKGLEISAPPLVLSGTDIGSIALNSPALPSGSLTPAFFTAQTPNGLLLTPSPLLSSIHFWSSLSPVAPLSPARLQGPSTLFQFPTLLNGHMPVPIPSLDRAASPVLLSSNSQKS
Outline: as §1

ELF1, sequence (P32519 whole entry): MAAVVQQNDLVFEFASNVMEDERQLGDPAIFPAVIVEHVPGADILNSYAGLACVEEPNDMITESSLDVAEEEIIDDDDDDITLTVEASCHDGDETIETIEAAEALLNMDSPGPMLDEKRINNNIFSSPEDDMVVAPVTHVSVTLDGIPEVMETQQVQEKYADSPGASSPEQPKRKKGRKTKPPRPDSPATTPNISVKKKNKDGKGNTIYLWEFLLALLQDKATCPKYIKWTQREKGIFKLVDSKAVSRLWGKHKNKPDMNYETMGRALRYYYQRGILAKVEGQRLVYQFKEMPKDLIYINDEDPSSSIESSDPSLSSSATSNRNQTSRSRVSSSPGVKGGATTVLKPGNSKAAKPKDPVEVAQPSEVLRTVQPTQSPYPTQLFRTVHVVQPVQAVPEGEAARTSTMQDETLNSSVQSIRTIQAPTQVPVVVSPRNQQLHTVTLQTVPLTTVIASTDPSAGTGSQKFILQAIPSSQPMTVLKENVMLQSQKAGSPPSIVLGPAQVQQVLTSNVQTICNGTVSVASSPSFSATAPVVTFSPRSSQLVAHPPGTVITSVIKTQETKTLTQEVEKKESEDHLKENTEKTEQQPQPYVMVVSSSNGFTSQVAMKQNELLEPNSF
SPIB, sequence (Q01892 whole entry): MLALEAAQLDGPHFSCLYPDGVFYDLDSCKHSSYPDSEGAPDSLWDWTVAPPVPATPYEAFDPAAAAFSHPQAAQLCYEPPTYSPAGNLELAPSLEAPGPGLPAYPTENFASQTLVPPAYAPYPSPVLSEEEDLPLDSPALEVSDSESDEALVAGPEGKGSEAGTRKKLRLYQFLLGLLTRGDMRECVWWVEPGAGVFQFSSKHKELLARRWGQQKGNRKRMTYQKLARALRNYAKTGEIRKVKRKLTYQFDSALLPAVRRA

CACCTT was tested, and the binding signal (FLI1) was 1.36 fold enrichment (6-mer frequency, TF over GST control), the binding signal (ELK1) was 1.28 fold enrichment (6-mer frequency, TF over GST control) and the binding signal (GABPA) was 1.22 fold enrichment (6-mer frequency, TF over GST control). The binding signal (ERG) was 1.26 fold enrichment (6-mer frequency, TF over GST control), the binding signal (ELF1) was 1.24 fold enrichment (6-mer frequency, TF over GST control) and the binding signal (EHF) was 1.34 fold enrichment (6-mer frequency, TF over GST control). The binding signal (SPI1) was 1.25 fold enrichment (6-mer frequency, TF over GST control), the binding signal (SPIB) was 1.18 fold enrichment (6-mer frequency, TF over GST control) and the binding signal (ELK3) was 1.26 fold enrichment (6-mer frequency, TF over GST control).

From paper PMC7862700, “An all-to-all approach to the identification of sequence-specific readers for epigenetic DNA modifications on cytosine”
